Source: PubChem BioAssay (several laboratories)
Compounds with a hit are over-represented: about 2% of the library has one in this group of screens.
Shn3 inh set2: Schnurri-3 reporter inhibition in Clone20 osteoblasts. Clone20 osteoblast Shn3 3'UTR firefly luciferase, 24 h. inhibition, % at 12.5 µM. 360,000 tested, 0.52% active;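 active = mean inhibition of at least 75% with every replicate also reaching 75%; inconclusive = mean inhibition at least 75% but some replicate below; inactive = mean inhibition below 75%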;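 also: 0% = median of neutral control wells and 100% = pilot-screen positive control compound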
697 NFkB inh: lowers PMA/ionomycin-induced NF-kB signal in 697 B cells; 330,000 tested, 0.33% active; 697 B-cell NF-kB luciferase reporter, 16 h; AID 435022; inhibition, % at 4 µM; in the data active = inhibition above about 35%
Calb FLC: affects C. albicans growth with fluconazole; C. albicans CaCi-2 (fluconazole-resistant clinical isolate) + fluconazole, Alamar Blue growth, 48 h; growth inhibition, % (test concentration not listed); 300,000 tested, 0.57% active; AID 1979;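 active = growth inhibition above about 58% in most replicates, limit read from the data, passing the limit was not always enough; inconclusive = exactly half the replicates above a set limit; inactive = most replicates below a set limit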;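 also: all wells also contain fluconazole at 8 µg/ml as a sub-toxic cotreatment; 0% = median of DMSO wells and 100% = median of geldanamycin control wells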
Jurkat NFkB inh: lowers PMA/ionomycin-induced NF-kB signal in Jurkat cells. PMA/ionomycin-induced NF-kB luciferase reporter, luminescence. inhibition, % at 4 µM. 330,000 tested, 0.53% active; in the data active = inhibition above about 50%
Beta apoptosis: blocks beta cell apoptosis | INS-1E cytokine-induced death, ATP luminescence, 48 h; percent of positive-control rescue, neutral wells zero | protection from apoptosis, % (test concentration not listed) | 300,000 tested, 0.8% active | AID 435005;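 active = Every replicate reaches about 75%, or at least half do and their mean reaches it too, limit read from the data; inconclusive = At least half of replicates reach the limit but their mean does not; inactive = Under half of replicates reach the limit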;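 also: 0% = cytokine-treated negative control wells and 100% = positive control rescue; higher means more ATP so stronger rescue from cytokine killing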
* = called active by the depositor; ? = inconclusive; nt = no result given; ! = not active in a repeat.

SMILES	Shn3 inh set2	697 NFkB inh	Calb FLC	Jurkat NFkB inh	Beta apoptosis
Cc1ccc2occ(/C=N/NC(=O)c3ccccc3O)c(=O)c2c1	29.8	-19.2	78.8*	16.2	42.4
O=C(NCCS(=O)(=O)NC1CCCC1)c1ccccc1	10.1	0.5	11.9	-10.2	-6.2
COc1ccc(C(=O)NNC(=O)Cc2ccc(-c3ccccc3)cc2)cc1OC	10.9	13.5	7.5	4.0	-5.4
CCCCCCCC(=O)N/N=C/c1ccc([N+](=O)[O-])o1	3.7	15.8	101.3*	-9.0	-0.2
CC(CNC(=O)c1cc(COc2ccc3ncccc3c2)on1)c1ccccc1 (configuration not stated)	88.3*	-28.9	3.2	38.4	nt
O=C(Nc1nc2ccc(S(=O)(=O)N3CCCCC3)cc2s1)c1ccncc1	-11.2	-2.9	103.1*	12.4	-1.0
Cc1nc2c(OCCN3C(=O)c4ccccc4C3=O)cccn2c1N(C)C(=O)CCC1CCCC1	-7.7	nt	nt	nt	nt
Cc1ccccc1N1CCN(S(=O)(=O)Cc2ccccc2)CC1	10.1	-23.7	0.5	-9.1	-5.9
CC1=NN(c2nc(-c3ccc(C)cc3)cs2)C(=O)C1N=Nc1ccccc1O (configuration not stated)	92.2*	-72.1	3.0	11.0	28.6
O=C(NCc1cccnc1)c1ccc(S(=O)(=O)N2CCCCC2)cc1	-6.6	5.0	1.8	8.6	nt
CC1=NNC(=O)/C1=C\c1cn(-c2ccccc2)nc1-c1ccccc1	97.3*	nt	4.0	nt	109.1*
Cc1cc(O)cc(O)c1/C=N/NC(=O)c1ccc2c(c1)OCCO2	90.7*	nt	nt	nt	nt
Cc1cccc(C)c1NC(=O)CSc1nnc([C@@H]2CCCN2C(=O)OC(C)(C)C)o1	1.6	22.3	0.5	7.9	nt
CC1CCN(Cc2c(C(=O)N/N=C/c3cc(Br)ccc3O)nnn2-c2nonc2N)CC1	?	-29.2	82.4*	37.0	89.5*
O=[N+]([O-])c1ccc(NN=Cc2ccccc2)nc1	-72.5	nt	nt	nt	nt
O=C(COc1ccccc1)NCC(=O)N/N=C/c1ccc(Cl)cc1	2.6	3.9	-2.6	-10.8	-3.4
COc1cc(NC(=O)C2CC(c3c(F)cccc3Cl)=NO2)c(OC)cc1Cl (configuration not stated)	2.4	1.5	2.5	-0.1	nt
CCOc1ccccc1CN1CCNC(=O)C1CC(=O)NCCCn1cccn1 (configuration not stated)	-1.0	18.1	-4.8	2.2	-3.0
O=C(Nc1nc(-c2ccccn2)cs1)c1ccc(S(=O)(=O)N2CCCCC2)cc1	nt	-26.5	35.1	24.3	83.0*
COc1ccc(-c2nc(N)ncc2-c2ccccc2OC)c(O)c1	-21.9	-8.0	1.1	-7.7	-11.5
Cc1ccc2cc(/C=C(\C#N)C(N)=O)c(N3CCCCC3)nc2c1	-13.2	-3.1	6.5	-9.7	-8.3
CCN(CC)CCCn1c(SCC(=O)Nc2cccc(F)c2)nnc1-c1ccoc1C	-13.9	-0.4	9.2	-2.5	-5.8
COc1cc(C(=O)OCC(=O)NC2CCCCCC2)ccc1OCC(C)C	84.6	10.3	-2.4	9.3	-1.6
O=C(CSCc1cccc(CSCC(=O)Nc2ccccc2)n1)Nc1ccccc1	-4.2	6.3	111.3*	4.7	2.3
C=C1C(=O)OC2CC1C(O)CC(C)=CCCC(C)=CC(O)CC2C (configuration not stated)	96.2*	nt	nt	nt	nt
SMILES	Shn3 inh set2	697 NFkB inh	Calb FLC	Jurkat NFkB inh	Beta apoptosis
Cc1c(C(=O)Nc2ccccc2)cnn1-c1ccccc1	-60.7	-85.5	-14.5	-85.4	8.5
O=C(Nc1ccc(S(=O)(=O)NC2=NCCCCC2)cc1)c1cc(S(=O)(=O)N2CCOCC2)ccc1F	-13.3	2.3	0.6	-9.9	1.2
COc1cccc(-c2ccc(CN3C(C(C)C)C(=O)N(Cc4cn(CCC5OCCO5)nn4)CCS3(=O)=O)cc2)c1OC (configuration not stated)	-0.4	nt	nt	nt	nt
COc1ccc(-n2c(-c3ccc(Br)cc3)c[n+]3c2CCCCC3)cc1	89.1*	-35.9	13.6	25.8	111.1*
Cc1cccc(OCc2n(CC(=O)OC3CC(C)CCC3C(C)C)c3ccccc3[n+]2C)c1 (configuration not stated)	6.5	-13.6	102.1*	45.2	106.3*
O=C(Nc1ccccc1)c1cc(C2CCCCN2C(=O)c2ccc3c(c2)CCO3)on1 (configuration not stated)	7.5	nt	nt	nt	nt
O=c1nc(/C=C/c2cc([N+](=O)[O-])ccc2Cl)cc(C(F)(F)F)[nH]1	-20.0	15.9	89.4*	-7.6	-6.7
Cc1ccc(-n2[nH]c(C)c(C=Nc3ccc4[nH]c(=O)[nH]c4c3)c2=O)cc1	2.9	7.6	26.5	-7.4	28.0
CCC(Oc1ccccc1)C(=O)Nc1ncc([N+](=O)[O-])s1 (configuration not stated)	-54.2	-16.3	93.9*	-2.6	19.9
Cc1ccc(N=Cc2c(C)[nH]n(-c3nc4ccccc4[nH]3)c2=O)cc1	2.5	-8.0	1.8	-2.5	91.9*
O=C(Nc1ccnn1C1CCNCC1)c1ccc2c(c1)OCO2	1.9	nt	nt	nt	nt
N#Cc1c(NCc2ccccc2)ccnc1NCc1cccnc1	84.6*	-0.1	9.6	27.1	32.2
O=C(NCCc1cccnc1)C1CCC(=O)N(Cc2ccc(Cl)cc2)C1 (configuration not stated)	0.4	-8.4	-8.4	11.1	nt
C=C1C(=O)OC2CC1C(OC(C)=O)CC(C)=CCCC(C)=CCCC2(C)O (configuration not stated)	94.4*	nt	nt	nt	nt
Cc1ccccc1NC(=O)CSc1nc2ccccc2c(=O)n1C	86.9*	-30.6	-3.3	14.1	2.1
CCCCn1c(CN2CCN(C(=O)OCC)CC2)nc2c1c(=O)n(C)c(=O)n2C	61.7	11.4	101.5*	11.9	-0.3
CCCCn1c(=O)c(CCC(=O)OCC(=O)NCc2ccc(OC)c(OC)c2)nc2ccccc21	5.3	15.8	76.9*	5.3	1.1
CS/C(=N\S(=O)(=O)c1ccc(N)cc1)NS(=O)(=O)c1cccs1	-29.5	12.1	-30.0	-5.0	1.5
Cc1cc(/C=N/n2cnnc2)c(C)n1-c1ccc(Cl)cc1	-1.3	18.0	-5.1	18.5	-10.0
COC(=O)c1ccc(N2NC(=O)/C(=C/c3ccc(-c4ccc(Cl)c(C(=O)O)c4)o3)C2=O)cc1	13.4	10.7	62.1*	7.5	nt
CCc1cc(=O)n2c([nH]c3ccccc32)c1C#N	-17.1	0.3	-1.2	-7.2	14.5
O=C(COc1ccccc1[N+](=O)[O-])N(Cc1cccc(Br)c1)C1CCS(=O)(=O)C1 (configuration not stated)	-22.7	-18.9	4.7	-7.6	-4.3
CCCCn1c(=O)c(CCC(=O)OCC(=O)NC(C)c2ccccc2)nc2ccccc21 (configuration not stated)	13.8	-8.9	-31.8	8.8	4.6
O=c1c(F)cn(C2CCCO2)c(=O)n1Cc1c(F)cccc1Cl (configuration not stated)	-21.5	-0.5	106.9*	-5.4	-5.5
O=C(NC1(Cc2ccccc2)CCN(CCCc2ccccc2)C1=O)c1ccccc1 (configuration not stated)	62.5	1.7	nt	9.6	111.3*
CC1=CC2C(C(O)CC3(C)C2CC(C)C32OCOC23COCO3)C2(C)C/C(=C\O)C(=O)C=C12 (configuration not stated)	87.5*	nt	nt	nt	nt
